In the supplement of paper PMC3334620:
The full ranking holds about 33,000 sequences; the median of “E-score (-0.5 to 0.5)” is about -0.021, and the highest 2% start at about 0.32. Many of the other results were omitted from the sample, so the highest values are more common in it than they were.

target: T1, Zap1 (UniProt P47043); assay: PBM E-score (8-mer binding enrichment) (E-score (-0.5 to 0.5)); higher = stronger / more preferred TF binding; conditions: protein concentration: 200 nM; construct: GST-full length
T1 sequence: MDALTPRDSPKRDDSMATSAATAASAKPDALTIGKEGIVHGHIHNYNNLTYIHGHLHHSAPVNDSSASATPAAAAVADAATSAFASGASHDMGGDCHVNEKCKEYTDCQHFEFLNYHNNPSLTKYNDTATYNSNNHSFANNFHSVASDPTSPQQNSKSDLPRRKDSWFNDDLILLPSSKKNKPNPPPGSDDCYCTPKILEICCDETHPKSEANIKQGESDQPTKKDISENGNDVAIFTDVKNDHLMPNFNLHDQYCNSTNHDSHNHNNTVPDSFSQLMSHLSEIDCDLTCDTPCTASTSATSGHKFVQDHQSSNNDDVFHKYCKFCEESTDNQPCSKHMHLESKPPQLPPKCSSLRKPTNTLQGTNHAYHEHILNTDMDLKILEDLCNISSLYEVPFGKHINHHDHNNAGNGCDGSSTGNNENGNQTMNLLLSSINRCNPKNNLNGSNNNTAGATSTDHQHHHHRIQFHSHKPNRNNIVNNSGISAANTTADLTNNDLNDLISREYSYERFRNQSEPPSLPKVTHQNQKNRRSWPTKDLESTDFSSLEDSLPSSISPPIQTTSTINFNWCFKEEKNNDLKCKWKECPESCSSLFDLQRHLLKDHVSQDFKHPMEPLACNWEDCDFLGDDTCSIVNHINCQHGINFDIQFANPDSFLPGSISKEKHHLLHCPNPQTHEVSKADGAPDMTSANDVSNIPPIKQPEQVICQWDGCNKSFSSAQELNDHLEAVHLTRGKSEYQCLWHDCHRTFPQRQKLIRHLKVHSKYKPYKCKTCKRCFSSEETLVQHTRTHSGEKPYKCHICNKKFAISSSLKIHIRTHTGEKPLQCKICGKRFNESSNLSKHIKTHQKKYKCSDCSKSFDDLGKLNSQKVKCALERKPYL
Method in brief: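 PURExpress in vitro transcription/translation supplied GST-tagged yeast transcription factors, either full-length or DNA-binding domain. Applied at about 100-200 nM to universal all-10-mer Agilent arrays double-stranded by primer extension, the bound protein was detected with fluorescent anti-GST. E-scores, modified Wilcoxon-Mann-Whitney statistics, were given by the Universal PBM Analysis Suite to ungapped eight-base words pooled with their reverse complements after masliner normalisation.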

Row | Sequence | PBM E-score
1 | GAGTTATA | 0.142
2 | ACCCTGCG | 0.422
3 | CACCTCTC | -0.242
4 | ACCCCCGG | -0.0785
5 | TCACGCAA | 0.0552
6 | AGAACCTA | 0.0497
7 | CTGTGGAA | -0.0936
8 | AGAGTCAT | -0.0584
9 | ATTATACC | 0.338
10 | AAGTTCAG | -0.0476
11 | GGGTGACA | 0.252
12 | ACGACTCG | -0.134
13 | ACCATCGT | -0.0674
14 | AGTGCCCG | -0.203
15 | AATGACCC | 0.3
16 | CCCTACGC | -0.17
17 | CTTATAAC | 0.302
18 | ACCACAAA | 0.35
19 | CCCCTTGC | -0.0145
20 | CACAACCA | 0.343
21 | ACCGCAAA | 0.205
22 | AACCCCAC | 0.344
23 | CGAATTCG | -0.233
24 | GCTGGTTA | 0.329
25 | AGTAACAA | 0.161

Row | Sequence | PBM E-score
26 | ATGGTTTA | 0.191
27 | ATACTCTA | -0.0192
28 | CCAGGGCG | -0.178
29 | ACCACCCA | 0.252
30 | AGGTACCG | 0.43
31 | AGCAACCC | 0.239
32 | GGGGTGAC | 0.337
33 | ATTTAACC | 0.418
34 | CGTCAGTC | -0.206
35 | CAATGAGC | -0.126
36 | CACCCCTA | 0.0983
37 | GCGTACCA | 0.0288
38 | GAAGGTAC | 0.178
39 | AGGGTAAC | 0.405
40 | ACCCCTAG | 0.341
41 | CCCCTCGC | 0.0553
42 | CCCACTTA | -0.0455
43 | CAAAAACC | 0.302
44 | ACCCACAG | 0.2
45 | ATGAGAGA | -0.0163
46 | AATAACAG | 0.118
47 | AGGTGCAA | 0.0924
48 | ATATAACC | 0.456
49 | AGACTGAC | -0.202
50 | ACTTAACC | 0.287

Row | Sequence | PBM E-score
51 | CACGCTAG | -0.21
52 | CCCCTGAA | 0.127
53 | AGTTAACC | 0.289
54 | GCTGCTTA | 0.0693
55 | GGTTATCA | 0.445
56 | GGTAACGA | 0.294
57 | CCACAAAA | 0.237
58 | CGGGGCTA | -0.15
59 | GACCTCTA | 0.318
60 | GAGCTTAA | -0.0983
61 | AATGACTA | -0.136
62 | ACGTAACC | 0.411
63 | ACAACCGA | 0.234
64 | CTCTCACC | 0.0392
65 | AGACCCTC | 0.092
66 | CACCCGCA | -0.0495
67 | GCCATCCA | -0.197
68 | AGGTTACG | 0.459
69 | TAGTACCA | 0.163
70 | CCGCAACA | 0.162
71 | ACCCTCAA | 0.361
72 | ATGACCTG | 0.303
73 | ATACGGCA | 0.0784
74 | CAGGGGTA | 0.286
75 | CTTAGACC | -0.0476

Row | Sequence | PBM E-score
76 | CCGTAACG | 0.0821
77 | ATTGCGGG | 0.11
78 | AAAACCAC | 0.197
79 | AATTCGAG | -0.131
80 | GCTGTTAC | -0.104
81 | GATTCTAA | -0.0858
82 | ATAACCAG | 0.436
83 | AGAGTCAG | -0.145
84 | GAATGACC | 0.338
85 | GTACCTTA | 0.265
86 | CCAGATGA | -0.0669
87 | AGTTATAG | 0.148
88 | TCCCTTCA | -0.0499
89 | AAACGGAA | 0.127
90 | CGGTCTAC | -0.149
91 | TCTTCGAA | 0.00843
92 | CATATATA | 0.13
93 | AATTCTAC | 0.104
94 | CCAAAAGG | 0.337
95 | AACCTCGG | 0.302
96 | CGTAACGA | -0.081
97 | CCCCTGAG | -0.0275
98 | TAGCAAAA | 0.0555
99 | TCGGTTAA | 0.274
100 | GACCCCTC | 0.138

Row | Sequence | PBM E-score
101 | AGACTGGG | -0.141
102 | ACGTTAAC | 0.0746
103 | GGTAGTAC | 0.248
104 | ACCTTTTA | 0.411
105 | CTCCTTTC | -0.0488
106 | CCTTCATA | 0.102
107 | AGAACCGG | -0.0565
108 | AGTACTCA | -0.0985
109 | ACACCCTC | 0.312
110 | AACGGGTA | 0.375
111 | ACGGTTAA | 0.258
112 | AACAGTCT | -0.14
113 | AGCCCTTG | -0.0802
114 | CCACAGGG | 0.1
115 | GTTGGGAA | 0.0568
116 | CATAACCA | 0.462
117 | ATAGGTTC | 0.138
118 | AGGGTGGA | 0.163
119 | CATGCTGG | -0.0654
120 | GACGGGTA | 0.0159
121 | GGCGGTAA | 0.125
122 | GGTAATAC | 0.248
123 | GTGGTTAA | 0.406
124 | CGGTTTAA | 0.0515
125 | CAGCTAAA | 0.0244

Row | Sequence | PBM E-score
126 | CTGGTTTC | 0.124
127 | CAGGGTCC | 0.14
128 | CGGGTGAC | 0.167
129 | TCCCTACA | -0.0805
130 | ACCTTAGG | 0.216
131 | AGGTAGTG | 0.268
132 | CGTCCATA | 0.125
133 | CTAGACTC | -0.231
134 | AAGGTAAC | 0.432
135 | TCCAGCGA | -0.138
136 | AGCCCCCT | -0.406
137 | AACCAAGT | 0.271
138 | GTGGATGA | 0.014
139 | ATAAGGTC | 0.184
140 | AACTAACC | 0.333
141 | ATAGGTAC | 0.36
142 | GCCGCACC | 0.0244
143 | CAACCTAA | 0.203
144 | CACCAAAA | 0.235
145 | GTAACCAA | 0.417
146 | CCCCTACA | -0.0402
147 | ACCTTATG | 0.314
148 | GAGTGCAA | 0.0286
149 | ATACCTCG | 0.338
150 | TTATCAAA | 0.2

Row | Sequence | PBM E-score
151 | GCTTTGCC | -0.379
152 | GACCCGGA | 0.118
153 | AATCGCGG | -0.0922
154 | TCAGTGGA | -0.041
155 | AATAACCG | 0.421
156 | ATTAATAG | 0.195
157 | ATTGACTC | 0.049
158 | ACCCTCAT | 0.267
159 | AATCCTTG | 0.0209
160 | CCCCGCGC | -0.138
161 | TACACAGA | 0.0113
162 | GGTAGACA | -0.0227
163 | GCCCTGTA | -0.0104
164 | GAGTAACC | 0.399
165 | ACCCCCAA | -0.0064
166 | ACGTTGGG | -0.01
167 | AAAAGGGC | 0.149
168 | TGTAATAA | 0.133
169 | GATTTAGC | 0.118
170 | CGTTGTTA | 0.102
171 | GGGGTTTA | 0.126
172 | GGAGGTAA | 0.289
173 | AACCCATA | 0.391
174 | CAACCCGA | 0.355
175 | AGGTACCA | 0.347

Row | Sequence | PBM E-score
176 | AATAAGAA | 0.208
177 | TAAAGGTA | 0.34
178 | TGACCAAA | 0.28
179 | ATGGTTAG | 0.316
180 | GGCCCTAC | 0.0088
181 | CCCAAGAC | -0.045
182 | ACATTCTC | -0.0126
183 | AAGTTACA | 0.169
184 | CACCCAAA | 0.255
185 | ATCCTAAG | -0.00974
186 | CGGTAACA | 0.253
187 | CGACGAAC | -0.0937
188 | ATTGCGAA | -0.0714
189 | ACGGTAAC | 0.364
190 | AAGGTAGA | 0.106
191 | CGGGCGAG | -0.0126
192 | GGTTAAGA | 0.364
193 | GTAGGGAC | -0.0704
194 | CCCTAGAA | 0.177
195 | AACGCATT | 0.0284
196 | AAACCCTG | 0.337
197 | GGCCCTGA | -0.137
198 | AACCTCTG | 0.306
199 | ACAACCAT | 0.322
200 | AAGGTAAA | 0.187

Row | Sequence | PBM E-score
201 | ACAAGCCG | -0.223
202 | CCATCCAG | -0.155
203 | GAAGACCC | 0.236
204 | CTCAACCA | 0.00637
205 | AAGCGTTA | -0.0244
206 | CTTGACCA | 0.147
207 | CAGTAACA | -0.0862
208 | CTCACATC | -0.0546
209 | TAAGGTAA | 0.271
210 | GCAGGTTA | 0.335
211 | GCGTTGAC | -0.0667
212 | AGGTCGTA | 0.189
213 | CATCAAGG | 0.0235
214 | CACCTCGG | 0.0517
215 | ACGGTAAG | 0.016
216 | GAACCTAA | 0.194
217 | GATGGGCC | -0.145
218 | CGGGGTTA | 0.474
219 | ATTTTGAC | 0.203
